From PubChem
JMJD2A Tudor: inhibitors of human JMJD2A Tudor domain | O75164 | AlphaScreen JMJD2A-Tudor / H3K4me3 peptide binding | Potency, µM (series often up to 114 µM), without a hit: at the top dose activity change, negative = inhibition, actives largely listed as inhibitors | actives 4.4% (n = 390,000) | AID 504339; further: on the % scale 0 is the no-effect control and ±100 the full control effect; nearly all actives have a fitted effect of over 50% in size
BAZ2B inh: blocks human BAZ2B. AlphaScreen BAZ2B-H3K14Ac peptide displacement. actives 4.4% (n = 360,000). Potency, µM (titrated, usually from 114 µM), for the others: top-dose activity change, negative = inhibition, actives largely listed as inhibitors. AID 504333. Q9UIF8; further: on the % scale 0 is the no-effect control and ±100 the full control effect; nearly all actives have a fitted effect of over 60% in size
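AlphaScreen luminescence quantifies BAZ2B engagement of H3K14Ac peptide; the protein and biotinylated peptide are both at 50 nM final, buffer PBS pH 7.4 with 0.01% Tween-20, all steps at room temperature.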
Sfp inh: inhibitors of Bacillus subtilis Sfp phosphopantetheinyl transferase; Q9F4F7; Potency, µM, without a hit: largest response in the series, negative = inhibition, actives largely listed as inhibitors; Biochemical Sfp PPTase activity, qHTS; actives 3.5% (n = 310,000);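 further: the enzyme is Sfp with the accession as filed and its product quenches rhodamine fluorescence; 0% = enzyme reaction without inhibitor and -100% = no enzyme wells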
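With Hepes-Na pH 7.6 buffer containing 10 mM MgCl2, Sfp (15 nM) modified BHQ-2-YbbR (12.5 uM) using rhodamine-CoA (5 uM). Two reads 30 minutes apart at 525/598 nm yielded each well's rate.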
HP1b binding inh: inhibitors of HP1-beta chromodomain binding to methylated histone tails. AID 540317. AlphaScreen HP1-beta / biotin-H3K9me3 peptide binding. P83916. Potency, µM (doses to about 114 µM), inactives show top-dose activity change, negative = inhibition, usual class: inhibitors. actives 0.56% (n = 390,000); further: nearly all actives have a fitted effect of over 70% in size
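Compound inhibition of the preformed complex between 50 nM HP1-beta and 50 nM biotinylated H3K9me3 peptide was read by AlphaScreen. Buffer was PBS pH 7.4 with 0.01% Tween-20. Incubations ran 30 min at room temperature, with 10 ug/mL donor/acceptor beads.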
G9a block: inhibitors of human histone lysine methyltransferase G9a | Q96KQ7 | G9a H3K9 monomethylation, AlphaScreen, 2 h | Potency, µM (titrated, usually from 102 µM), for inactives: at the top dose activity, negative = inhibition, hits mostly inhibitors | actives 8.8% (n = 350,000); further: on the % scale 0 is the no-effect control and ±100 the full control effect; nearly all actives have a fitted effect of over 75% in size
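Enzyme 20 nM + cpd, 15 min RT; add b-H3K9 pep 500 nM / SAM 20 uM; 2 h RT; anti-H3K9me1 Ab 0.5 ug/mL + SA donor / anti-rabbit acceptor beads 20 ug/mL each, 10 min; AlphaScreen read.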
Numbers without * were called inactive; ? = inconclusive; · = no result shown; ! = not confirmed by another sample; [ ] = another dose, or the depositor's remark. This is a sample that favours compounds with a hit; in the whole collection about 12% have one here. The call rests on the fitted dose curve; in most records, active means well fitted curve in the direction sought with a large enough effect; inconclusive means small, poorly fitted or top-dose-only effect, or another doubt; inactive means no such curve, though single readings can be large; an effect the other way counts as inactive or inconclusive. Potency means the concentration at half of the fitted maximal effect.

SMILES | JMJD2A Tudor | BAZ2B inh | Sfp inh | HP1b binding inh | G9a block
CCOC(=O)c1c(C)oc2nc(C)nc(N3CCN(c4ccccc4F)CC3)c12 | -17.8% | -15.0%[57.1 µM] | · | 1.9% | -32.0%[59 µM]
COC(=O)c1ccc(C(NC(=O)OCc2ccccc2)/C(F)=C/[C@@H](C)C(=O)Nc2ccc(OC)cc2)cc1 (stereo partly specified) | · | · | 18.6% | · | ·
CCN1CCN(C(=O)/C=C/c2ccc(C)o2)CC1 | -12.4% | 11.3% | 39.8µM* | 15.2% | 10µM*
NCCCC[C@H](NC(=O)[C@H](CS)NC(=O)[C@@H](N)Cc1cnc[nH]1)C(=O)N[C@@H](Cc1ccccc1)C(=O)N[C@@H](Cc1c[nH]c2ccccc12)C(=O)N[C@@H](Cc1c[nH]c2ccccc12)C(=O)O | · | · | 13.6% | · | ·
COc1ccc(-c2cnc(C)o2)cc1S(=O)(=O)Nc1ccc(C)c(N(C)C)c1 | ? | 50.1µM* | · | 23.2% | ?
CN(C)c1ccc(NC(=O)N2CCOCC2)cc1 | ? | ? | 39.8µM* | -11.9% | 3.98µM*
Cc1oc(-c2cc(F)ccc2F)nc1CN1CCN(c2ncnc3ccccc23)CC1 | -22.5% | 36.1% | 39.8µM* | 16.3% | ·
O=C(NCc1ccccn1)C1CCCN(S(=O)(=O)c2ccccc2)C1 (stereo unspecified) | -9.3% | 7.2% | 13.2% | 47.7% | 35.5µM*
C/C(=C(/CCO)SSC[C@@H]1CCCO1)N(C=O)Cc1cnc(C)nc1N | · | · | 9.4% | · | -39.6%[21.5 µM]
O=C(CN(Cc1ccccc1)C(=O)CSc1nnc(COc2ccccc2)o1)NC1CCCC1 | -11.6% | -1.7% | 79.4µM* | -7.7% | 10µM*
COc1cc(C(C)=O)ccc1OCC(=O)Nc1cc(Cl)ccc1-n1cncn1 | -15.9% | 4.6% | · | 23.7% | -1.4%
COc1ccc(NC(=O)/C=C/c2ccccc2[N+](=O)[O-])c(OC)c1 | -23.2% | -36.4% | -12.5% | ? | -9.1%[59 µM]
COc1cc(NC(=O)CCS(=O)(=O)c2nc(-c3ccc4c(c3)OCO4)cc(C(F)(F)F)n2)cc(OC)c1OC | -0.3% | 0.1% | · | 66.0% | ?
FC(F)(F)c1ccccc1/C=N/n1c(C2CCCCC2)n[nH]c1=S | ? | -36.4% | ? | -11.0% | 8.91µM*
Oc1ccc(-c2n[nH]c(=S)n2-c2ccc3c(c2)OCCO3)c(O)c1 | 10µM* | -29.4% | ? | 6.9% | 1.78µM*
O=C1C(=Cc2ccco2)C(=O)c2ccccc21 | ? | ? | -25.1% | -15.6% | 12.6µM*
CCOC(=O)N1CCN(c2cc(C)c(C(C)=O)cc2F)CC1 | -2.5% | -5.7% | -13.0% | 8.2% | 16.3%[59 µM]
Cc1[nH]c2ccccc2c1/C=N/NC(=O)c1cccc(F)c1 | -26.8% | -13.7% | -3.0% | 22.7% | ·
COc1ccc(CN2CCC(C(=O)N3CCCC(C)C3)CC2)cc1OC (stereo unspecified) | 17.8µM* | 50.1µM* | 3.9% | -15.5% | 17.8µM*
COc1ccccc1/C=C/CN1CCN(c2ccccc2)CC1 | 22.4µM* | 50.1µM* | -14.7% | ? | 11.2µM*
Cc1ccc(O)c(CN(C)Cc2cc(C)ccc2O)c1 | ? | · | · | -5.3% | ·
COc1cc(C(=O)NNC(=O)/C=C/c2ccccc2)cc(OC)c1OC | -18.9% | · | · | 6.9% | ·
NC(=O)c1c(NC(=O)CN2C(=O)CCC2=O)sc2c1CCCCC2 | -12.1% | -2.1% | ? | -3.5% | 15.8µM*
Cc1cc(C)c(-c2cc(NC(=O)COC(=O)c3ccc(C#N)cc3)n(-c3ccccc3)n2)cc1C | -11.2% | -32.5% | 14.3% | 28.1% | 31.6µM*
Cc1ccc(NC(=S)Nc2ccc3[nH]c(=O)[nH]c3c2)cc1 | -6.6%[11.4 µM] | -20.9% | ? | -14.7% | 50.1µM*
SMILES | JMJD2A Tudor | BAZ2B inh | Sfp inh | HP1b binding inh | G9a block
O=C(COc1ccc(Br)cc1)NNC(=O)c1ccc(-n2cncn2)c([N+](=O)[O-])c1 | 0.0% | -2.4% | · | 42.2% | ?
Cc1cc(C)n(-c2nc3ccccc3n3nnnc23)n1 | -6.8% | 0.1% | 16.0% | 30.5% | ?
CC1(C)CC(=O)/C(=C(\O)Cc2ccccc2)C(=NCCCCCC(=O)O)C1 | -2.1% | 9.6% | 1.5% | 13.2% | 0.1%[59 µM]
O=[N+]([O-])c1cccc(-c2cn3ccccc3n2)c1 | 0.0% | -10.6% | 3.3% | 32.3% | 0.5%
O=C1c2ccccc2C(=O)C1(CO)c1ccccc1 | -24.2% | -21.4% | 14.4% | -0.7% | 44.7µM*
Cc1ccccc1CSc1nnc(NC(=O)Cc2cccs2)s1 | -21.0% | 70.8µM* | -14.4% | 35.1% | 5.2%
COc1cc(/C=C2/C(=O)N(c3ccc(C(=O)O)cc3)N=C2C)cc(OC)c1O | -21.7% | ? | 39.8µM* | ? | 39.8µM*
CCOC(=O)c1cc(S(=O)(=O)N(C)c2ccccc2)[nH]n1 | -6.7% | -14.4% | · | -3.8%[57 µM] | ?
COc1ccc(-c2sc(Nc3ccccc3)n[n+]2-c2ccc(F)cc2)c(OC)c1OC | -32.4% | -22.0%[57.1 µM] | 5.8% | 23.5% | ?
CSc1ccccc1C(=O)N1CCN(c2cccc(Cl)c2)CC1 | -7.2% | -31.0% | -2.2% | 20.1% | -40.1%
COc1ccc(CCNC(=O)CCn2c(=O)c3ccccc3n(Cc3ccccc3)c2=O)cc1OC | -4.4% | -3.6% | · | 19.7% | 0.1%[59 µM]
CCCCCCCCCCCCCCCCCC(=O)OCC(C)O (stereo unspecified) | · | · | -10.6% | · | 25.1µM*
O=c1c(-c2cc(F)cc(F)c2)nc2cnc(N3CCNCC3)nc2n1Cc1ccc(F)cc1 | · | · | 17.8µM* | · | 14.4%[0.501 µM]
O=C(Nc1sc2c(c1C(=O)O)CCCC2)C(=O)N1CCOCC1 | -27.8% | -30.8% | ? | 20.4% | ?
COc1ccc(-c2[nH]c(-c3ccc(Cl)cc3)nc2SCC(=O)NCC2CCCO2)cc1 (stereo unspecified) | -22.3% | -19.8% | · | 11.3% | -0.5%[59 µM]
Cc1ccc(SCCNC(=O)CN(c2ccccc2)S(=O)(=O)N(C)C)cc1 | 7.9% | 1.1% | · | 29.0% | 5.5%[59 µM]
CC(C)(C)c1ccc(S(=O)(=O)NCC(=O)N2CCN(Cc3ccccc3)CC2)cc1 | -25.7% | -19.4% | 4.2% | -7.7% | -8.8%
Cc1ccc(CNS(=O)(=O)c2cc(F)ccc2CN2C(=O)c3cccnc3C2=O)o1 | -18.8% | 50.1µM* | 4.7% | 50.1% | ?
Cc1ccc(N2C(=O)N(CC(=O)Nc3cc(F)ccc3C)C(=O)C2C)cc1 (stereo unspecified) | -2.1% | 1.0% | · | 19.9% | 12.8%
O=S1(=O)CCC(NC2CCCC2)C1 (stereo unspecified) | -4.7% | 1.8% | -7.1% | 10.6% | 10.3%
Cc1ccc(S(=O)(=O)N(C)c2ccc(C(=O)NCc3ccccn3)cc2)cc1 | -10.3% | -6.7% | 6.1% | 47.4% | -2.3%
COc1cc([N+](=O)[O-])cc(/C=N/NC(=O)c2cncc(Br)c2)c1O | 20µM* | 10µM* | -4.3% | 14.2% | ·
N#C/C(=C\c1ccccc1)C(=O)Nc1nncs1 | 1.7% | -19.7% | -6.0% | 35.4% | 50.1µM*
CCOC(=O)c1c(/N=C/c2ccccc2O)sc2c1CCC2 | -27.2% | -30.4% | -14.1% | -7.4% | 70.8µM*
Cc1cc(C)c2nc3s/c(=C/c4ccc5c(c4)n(C)c(=O)n5C)c(=O)n3c2c1 | · | ? | 20µM* | · | ?
C=CCN1CCc2c(cc(O)c(O)c2Cl)C(c2ccccc2)C1 (stereo unspecified) | ? | ? | ? | 20.1% | 7.08µM*!
